Consider 57 molecules from the supplement of paper PMC7724964.

T1: VCL 1-259 Vinculin (domain begin residue: 1, domain end residue: 259), P18206
T1 chain: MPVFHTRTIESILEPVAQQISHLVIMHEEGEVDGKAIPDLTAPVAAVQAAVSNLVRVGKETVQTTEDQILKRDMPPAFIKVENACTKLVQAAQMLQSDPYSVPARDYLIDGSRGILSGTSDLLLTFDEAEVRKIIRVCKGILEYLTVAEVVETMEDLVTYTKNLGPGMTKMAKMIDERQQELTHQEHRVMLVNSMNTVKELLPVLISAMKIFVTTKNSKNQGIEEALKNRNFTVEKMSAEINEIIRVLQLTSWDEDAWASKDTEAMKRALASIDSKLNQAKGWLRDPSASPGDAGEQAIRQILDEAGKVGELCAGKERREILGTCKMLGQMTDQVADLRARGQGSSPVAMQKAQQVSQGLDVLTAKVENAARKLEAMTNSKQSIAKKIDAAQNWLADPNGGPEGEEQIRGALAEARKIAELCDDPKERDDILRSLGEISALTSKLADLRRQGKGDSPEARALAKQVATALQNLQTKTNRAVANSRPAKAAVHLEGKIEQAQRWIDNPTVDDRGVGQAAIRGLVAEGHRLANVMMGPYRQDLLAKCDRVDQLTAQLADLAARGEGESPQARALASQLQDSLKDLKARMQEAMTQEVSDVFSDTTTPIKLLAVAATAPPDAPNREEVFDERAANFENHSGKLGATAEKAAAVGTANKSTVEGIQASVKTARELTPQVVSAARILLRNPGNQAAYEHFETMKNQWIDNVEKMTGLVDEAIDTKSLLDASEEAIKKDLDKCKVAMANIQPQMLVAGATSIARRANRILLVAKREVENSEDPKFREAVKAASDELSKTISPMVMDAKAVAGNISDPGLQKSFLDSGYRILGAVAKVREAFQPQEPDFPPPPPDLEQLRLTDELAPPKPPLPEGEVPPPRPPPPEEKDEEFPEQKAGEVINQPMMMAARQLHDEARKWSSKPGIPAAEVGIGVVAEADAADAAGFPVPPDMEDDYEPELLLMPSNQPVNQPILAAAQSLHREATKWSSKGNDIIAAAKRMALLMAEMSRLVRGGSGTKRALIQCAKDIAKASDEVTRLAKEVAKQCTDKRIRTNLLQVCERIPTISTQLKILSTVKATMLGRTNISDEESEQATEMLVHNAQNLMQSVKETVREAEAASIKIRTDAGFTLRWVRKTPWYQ

T2: UEVLD 1-145 UEV (domain begin residue: 1, domain end residue: 145), Q8IX04
T2 chain: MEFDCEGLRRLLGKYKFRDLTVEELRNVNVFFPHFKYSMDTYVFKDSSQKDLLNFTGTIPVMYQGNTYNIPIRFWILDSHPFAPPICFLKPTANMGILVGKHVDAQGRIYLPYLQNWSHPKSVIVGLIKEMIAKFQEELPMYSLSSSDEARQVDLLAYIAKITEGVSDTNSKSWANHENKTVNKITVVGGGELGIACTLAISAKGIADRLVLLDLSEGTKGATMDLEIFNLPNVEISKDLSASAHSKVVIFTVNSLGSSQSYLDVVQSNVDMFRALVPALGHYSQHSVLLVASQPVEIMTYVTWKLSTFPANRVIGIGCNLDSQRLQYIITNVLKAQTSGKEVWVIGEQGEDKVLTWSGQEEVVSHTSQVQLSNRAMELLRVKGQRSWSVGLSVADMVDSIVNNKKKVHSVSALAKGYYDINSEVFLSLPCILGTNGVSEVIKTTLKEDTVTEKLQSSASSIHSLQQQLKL

T3: UQCRB 8-111 UCR_14kD (domain begin residue: 8, domain end residue: 111), P14927
T3 chain: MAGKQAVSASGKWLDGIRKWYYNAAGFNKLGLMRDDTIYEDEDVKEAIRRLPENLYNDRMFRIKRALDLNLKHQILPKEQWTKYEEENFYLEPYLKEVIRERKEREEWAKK

Chain of VASP 1-114 WH1 (domain begin residue: 1, domain end residue: 114), P50552 (P50552 whole entry): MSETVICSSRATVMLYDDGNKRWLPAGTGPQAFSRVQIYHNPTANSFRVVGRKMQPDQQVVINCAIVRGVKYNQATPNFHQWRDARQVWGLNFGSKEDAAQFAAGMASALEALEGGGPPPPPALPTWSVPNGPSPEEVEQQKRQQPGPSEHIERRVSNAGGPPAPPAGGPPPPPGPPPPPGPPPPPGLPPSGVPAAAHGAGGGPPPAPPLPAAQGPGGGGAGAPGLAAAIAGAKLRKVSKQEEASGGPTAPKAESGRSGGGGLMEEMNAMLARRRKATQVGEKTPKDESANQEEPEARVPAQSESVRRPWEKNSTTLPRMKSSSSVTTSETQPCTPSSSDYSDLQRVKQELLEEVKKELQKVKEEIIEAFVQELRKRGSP
Chain of UBR5 2391-2453 PABP (domain begin residue: 2391, domain end residue: 2453), O95071 (O95071 whole entry): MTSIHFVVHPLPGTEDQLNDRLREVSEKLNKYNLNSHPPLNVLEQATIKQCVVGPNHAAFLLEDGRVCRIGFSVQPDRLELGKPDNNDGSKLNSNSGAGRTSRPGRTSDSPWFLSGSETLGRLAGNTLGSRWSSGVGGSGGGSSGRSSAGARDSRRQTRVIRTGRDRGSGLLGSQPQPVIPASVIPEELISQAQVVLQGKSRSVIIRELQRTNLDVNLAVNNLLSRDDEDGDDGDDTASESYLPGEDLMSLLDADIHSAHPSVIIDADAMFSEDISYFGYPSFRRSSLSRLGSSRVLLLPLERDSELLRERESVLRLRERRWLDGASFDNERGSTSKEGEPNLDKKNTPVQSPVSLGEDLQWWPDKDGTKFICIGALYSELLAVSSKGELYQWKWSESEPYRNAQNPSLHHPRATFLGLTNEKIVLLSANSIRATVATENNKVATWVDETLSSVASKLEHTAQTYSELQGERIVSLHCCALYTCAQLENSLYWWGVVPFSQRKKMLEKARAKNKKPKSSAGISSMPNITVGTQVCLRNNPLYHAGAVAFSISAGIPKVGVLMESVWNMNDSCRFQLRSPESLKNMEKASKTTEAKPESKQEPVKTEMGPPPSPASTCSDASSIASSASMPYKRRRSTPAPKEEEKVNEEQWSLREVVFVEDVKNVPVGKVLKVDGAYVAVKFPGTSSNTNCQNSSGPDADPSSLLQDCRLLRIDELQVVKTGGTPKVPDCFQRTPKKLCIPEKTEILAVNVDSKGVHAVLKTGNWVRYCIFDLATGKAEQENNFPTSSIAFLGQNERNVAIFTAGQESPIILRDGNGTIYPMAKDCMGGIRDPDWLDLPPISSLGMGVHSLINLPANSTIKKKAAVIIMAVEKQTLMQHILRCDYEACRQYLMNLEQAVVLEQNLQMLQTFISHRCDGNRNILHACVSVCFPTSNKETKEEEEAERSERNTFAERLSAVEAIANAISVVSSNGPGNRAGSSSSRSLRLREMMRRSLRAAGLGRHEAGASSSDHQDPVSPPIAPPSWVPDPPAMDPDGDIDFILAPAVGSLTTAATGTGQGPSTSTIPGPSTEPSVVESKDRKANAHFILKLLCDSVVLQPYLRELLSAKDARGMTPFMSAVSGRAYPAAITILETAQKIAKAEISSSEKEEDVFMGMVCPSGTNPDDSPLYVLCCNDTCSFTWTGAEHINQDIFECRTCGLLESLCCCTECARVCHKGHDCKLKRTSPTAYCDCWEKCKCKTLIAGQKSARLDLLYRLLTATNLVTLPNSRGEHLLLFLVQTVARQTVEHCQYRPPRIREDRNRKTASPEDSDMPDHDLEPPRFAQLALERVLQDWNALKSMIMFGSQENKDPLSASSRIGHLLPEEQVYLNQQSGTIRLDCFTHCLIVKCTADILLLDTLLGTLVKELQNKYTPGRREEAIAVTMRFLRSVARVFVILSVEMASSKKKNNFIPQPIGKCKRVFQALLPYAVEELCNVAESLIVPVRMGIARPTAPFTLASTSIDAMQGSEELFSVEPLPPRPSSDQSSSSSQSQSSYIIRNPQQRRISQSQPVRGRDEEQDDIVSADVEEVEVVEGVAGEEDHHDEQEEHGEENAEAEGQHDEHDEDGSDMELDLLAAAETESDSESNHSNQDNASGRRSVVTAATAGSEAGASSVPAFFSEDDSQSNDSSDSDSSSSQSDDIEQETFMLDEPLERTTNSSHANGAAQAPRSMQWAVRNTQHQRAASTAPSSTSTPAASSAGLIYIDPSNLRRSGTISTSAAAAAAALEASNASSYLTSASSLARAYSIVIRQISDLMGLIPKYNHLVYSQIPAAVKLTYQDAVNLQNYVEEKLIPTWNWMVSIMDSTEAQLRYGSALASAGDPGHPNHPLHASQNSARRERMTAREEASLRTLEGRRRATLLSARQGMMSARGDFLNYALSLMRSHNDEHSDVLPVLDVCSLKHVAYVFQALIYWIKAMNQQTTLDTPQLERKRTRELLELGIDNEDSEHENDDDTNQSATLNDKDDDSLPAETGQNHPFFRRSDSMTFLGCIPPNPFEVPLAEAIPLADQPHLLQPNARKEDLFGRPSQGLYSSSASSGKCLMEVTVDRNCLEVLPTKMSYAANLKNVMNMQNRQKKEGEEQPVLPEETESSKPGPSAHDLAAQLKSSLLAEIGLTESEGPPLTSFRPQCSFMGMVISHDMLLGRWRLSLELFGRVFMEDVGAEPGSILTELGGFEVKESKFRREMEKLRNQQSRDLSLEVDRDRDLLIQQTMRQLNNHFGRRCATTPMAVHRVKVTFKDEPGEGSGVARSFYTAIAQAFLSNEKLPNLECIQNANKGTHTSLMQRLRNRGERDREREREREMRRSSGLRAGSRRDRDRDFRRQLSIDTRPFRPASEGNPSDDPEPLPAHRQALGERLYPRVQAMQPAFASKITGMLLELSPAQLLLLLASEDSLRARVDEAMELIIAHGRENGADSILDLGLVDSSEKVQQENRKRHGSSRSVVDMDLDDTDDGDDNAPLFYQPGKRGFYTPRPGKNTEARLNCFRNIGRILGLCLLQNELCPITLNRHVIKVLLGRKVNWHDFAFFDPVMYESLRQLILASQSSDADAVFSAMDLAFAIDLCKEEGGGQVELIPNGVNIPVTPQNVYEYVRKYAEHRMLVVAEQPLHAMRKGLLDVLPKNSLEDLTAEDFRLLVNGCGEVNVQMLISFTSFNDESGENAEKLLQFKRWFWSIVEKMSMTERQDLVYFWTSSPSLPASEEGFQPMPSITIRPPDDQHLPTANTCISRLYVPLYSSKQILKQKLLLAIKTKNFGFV

The first experiment concerns the target T1, VCL 1-259 Vinculin (domain begin …. The experiment is described as follows: phage ELISA signal ratio (GST-PRM binding over GST background); higher = stronger binding of peptide-phage to the PRM. The procedure, abridged: (§1)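 Each value is the phage ELISA signal on the glutathione S-transferase (GST)-domain fusion divided by the signal on GST alone. Human peptide recognition domains were expressed in 96-well plates, fused to the C-terminus of GST, and selected against an M13 phage library carrying randomized, cysteine-free, glycine-flanked hexadecapeptides on the gene-8 major coat protein. After five selection rounds, approximately 48 individual clones from rounds 4 and 5 were tested by phage ELISA, and positive clones were sequenced.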
For orientation: ELISA stands for enzyme-linked immunosorbent assay.
As to TAHDWIDEWLVQAMLQ, the “phage ELISA signal ratio” value worked out at 20.3. Consider FDTPLWEQAMWEALGE, for which the “phage ELISA signal ratio” value was 13.2. Same read-out and setting: with VDDQEWPNMEMLLGIV the figure was 17.4; with APVVHDFDAYKMLMQL, 17.2; with YWDAGEVMAQIIQSAH, 11.9. Take WGSEDTQYWLEYVNSV: the “phage ELISA signal ratio” value stood at 24.6. Still for that read-out and setting: for HPQEWSAEEIMVGILY the value was 14.1; for WDPQADWQEQVQYWLV, 20.4.

As for HEIWETDWQWIIDQAY, the “phage ELISA signal ratio” value was found to be 20.4.

Turning to MMPTTEDGWEMWLAEL, the “phage ELISA signal ratio” value was 21.4. MPPWTEDAESWHMWLI: the “phage ELISA signal ratio” value is 14.8. Still for that read-out and setting: with LTGEIWDAEKVIHYVM the figure was 11.1; with LDSFWDAENVIRSIMI, 12.9; with LWDWTPETEQWFQEIV, 13.5. Still for that read-out and setting: with WPDDLDWGTWLETLPL the figure was 13.3; with FPQMWQSPDFWEDWLL, 12.6. On the same count and under the same terms, with QMIEFWTEEEIMHWVH the figure was 13.6; with SDDWFFDLTHSIISTD, 18.4; with DNWYWEAWDAAFLTNG, 20.4. For NTVEWQDMEGHLLGIV, the “phage ELISA signal ratio” value came out at 15.3. On the same count and under the same terms, with WWEQDQDWEEFVNAIE the figure was 16.9; with DNFENWIENWLLEYNG, 9.78.

For another experiment, the target named is UBR5 2391-2453 PABP (domain begin residue: 2391, domain end residue: 2453), O95071. The experiment is described as above. The procedure, abridged:
as §1
As to EFLNVMAPSWVDITEW, the “phage ELISA signal ratio” value stood at 16.9.

In the case of VLDINAQPFHQSGFNH, the “phage ELISA signal ratio” value stood at 25.7. On the same count and under the same terms, for MDVAAQPWIPIVPPEG the value was 28.6; for QMNVQAQEWWPAHMTF, 18.6. Still for that read-out and setting: with AWSMLDIANIKPWNPM the figure was 18.4. The same measure, in the same setting: with LSYESAPWWPHMPAEF the figure was 13.2; with ELSIWADAFQPHWHKV, 21.8; with YGMSIDASSFVPYEFW, 17.8.

Turning to KLDVFAVPFLSSQHEY, the “phage ELISA signal ratio” value is 22.6. On to DDIWPVSAVHAQPFMV, for which the “phage ELISA signal ratio” value was 21.2.

Consider ALSMSAEPFHPMVNYV, for which the “phage ELISA signal ratio” value amounted to 30.1. On the same count and under the same terms, with NNQVMNVNATPYYWPT the figure was 19.4; with EALNIFSPMWEPQYVV, 19.5.

A further experiment concerns the target T2, UEVLD 1-145 UEV (domain begin residue: …. The experiment is described as above. In outline:
as §1
Consider ERFTLFQSSMDSILMF, for which the “phage ELISA signal ratio” value was 26. On the same count and under the same terms, with EQDQDLEYRMHMEKWW the figure was 19.8; with APFTLWESSMEALGEL, 23.3; with EFEWIDHFLGNMESGL, 8.99. In the case of VPWSENQEWQWIFEAV, the “phage ELISA signal ratio” value was determined as 29.3.

Turning to FDWRETLWESSQWMIA, the “phage ELISA signal ratio” value amounted to 22.7. Still for that read-out and setting: for LDWRMAPEWQWITHHL the value was 3.3. Still for that read-out and setting: for MSQDWPWPDLSWFDEP the value was 7.15; for WRQDLETESLMQWFLW, 15.2; for EDHWWIASMWRDQAVQ, 18.1. On the same count and under the same terms, for LGQQYQMWEYMASLYN the value was 11.4; for HQWQGDWDHEHIMMYW, 24.1.

A further experiment addresses VASP 1-114 WH1 (domain begin residue: 1, domain end residue: 114), P50552. The experiment is described as above. The procedure, abridged: as §1
Take NLETWAWPPWPQEFND: the “phage ELISA signal ratio” value was 23.3. In the case of DPYWVWPDLPHNVSHP, the “phage ELISA signal ratio” value turned out to be 19.2.

NWDIWPDWPPTQSVMW: the “phage ELISA signal ratio” value was 5.89. Still for that read-out and setting: for LDMFWPEPPMFNREIP the value was 24.9; for PAWPPWPAEAVWEATK, 12.3. Same read-out and setting: with WPPAPPTEQHRQMWAK the figure was 7.1; with IQDWPELPEVMMHWTL, 9.17. The same measure, in the same setting: with STQKDNNWPLPPVMEE the figure was 21.6.

The target of a further experiment is T3, UQCRB 8-111 UCR_14kD (domain begin …. The experiment is described as above. The procedure, abridged:
as §1
Consider VLPDWMAQHAWEWTGH, for which the “phage ELISA signal ratio” value turned out to be 23.9. Still for that read-out and setting: for FMDMWHWQQLEDYMFL the value was 4.85.
